In this experiment the target is furin, P09958. In words: furin cleavage Z-score vs untreated control; higher = more cleavage, active = 3.5 or more, inactive = 1 or less, 8 variable residues between constant flanks. The procedure, abridged:
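To give the cleavage Z-score, log read counts were set against furin-free reactions, lowess-adjusted and scaled by median absolute deviation. These counts came from PCR adapter-tagged, sequenced DNA released when purified furin cut 8-mer peptides fused to a cDNA oligonucleotide and held on magnetic beads by their N-terminus. Digests were 0.01 ml, 1:10 enzyme:substrate, in 50 mM HEPES pH 7.5 with CaCl2 and NaCl, for 7.5, 15 or 30 min.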

Some of the results follow. The true hit rate is not given.

Chain of furin, P09958 (P09958 whole entry, the tested form may be a part): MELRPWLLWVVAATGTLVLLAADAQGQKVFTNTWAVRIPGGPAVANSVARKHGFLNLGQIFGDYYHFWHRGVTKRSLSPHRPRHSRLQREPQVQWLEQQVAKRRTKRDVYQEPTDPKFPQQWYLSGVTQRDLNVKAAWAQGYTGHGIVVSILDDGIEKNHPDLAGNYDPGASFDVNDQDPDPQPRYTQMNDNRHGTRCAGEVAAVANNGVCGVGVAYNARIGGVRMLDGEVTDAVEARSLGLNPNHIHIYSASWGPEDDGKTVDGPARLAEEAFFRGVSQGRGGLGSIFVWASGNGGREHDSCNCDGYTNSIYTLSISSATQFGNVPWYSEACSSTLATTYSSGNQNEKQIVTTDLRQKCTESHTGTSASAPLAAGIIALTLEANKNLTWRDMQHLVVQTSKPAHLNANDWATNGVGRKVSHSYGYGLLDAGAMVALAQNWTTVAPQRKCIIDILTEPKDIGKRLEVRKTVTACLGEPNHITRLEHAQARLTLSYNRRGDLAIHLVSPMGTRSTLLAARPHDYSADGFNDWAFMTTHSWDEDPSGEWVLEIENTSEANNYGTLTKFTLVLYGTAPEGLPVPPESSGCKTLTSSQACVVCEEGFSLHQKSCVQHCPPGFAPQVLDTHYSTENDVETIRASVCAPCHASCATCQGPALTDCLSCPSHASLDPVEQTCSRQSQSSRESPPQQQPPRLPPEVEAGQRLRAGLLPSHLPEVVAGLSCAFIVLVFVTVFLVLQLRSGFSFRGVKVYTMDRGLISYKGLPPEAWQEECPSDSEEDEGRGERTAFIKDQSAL

For CAVVACSMSYAGNASASA [HC2023], the “furin cleavage Z-score” value reads like this: (7.5 min) 1.53; (15 min) 0.103 (inactive); (30 min) 1.35.

Regarding CASRGRRRRRAGNASASA [FS-302], the “furin cleavage Z-score” value is, setting by setting: (7.5 min) 4.34 (active); (15 min) 2.4; (30 min) 4.26 (active).

CASKGRIRRRAGNASASA [FS-1081]: the “furin cleavage Z-score” value was 8.99 (active) (7.5 min), 8.1 (active) (15 min) and 8.52 (active) (30 min).

In the case of CASRSRRRRRAGNASASA [FS-1490], the “furin cleavage Z-score” value is, setting by setting: (7.5 min) 8.08 (active); (15 min) 8.87 (active); (30 min) 7.6 (active).

Regarding CACVTQTVDFAGNASASA [HC889], the “furin cleavage Z-score” value runs as follows: (7.5 min) 0.399 (inactive); (15 min) -1.73 (inactive); (30 min) 0.371 (inactive).

CAIPPLNVRGAGNASASA [HC591]: the “furin cleavage Z-score” value runs as follows: (7.5 min) -2.18 (inactive); (15 min) -0.0771 (inactive); (30 min) -0.417 (inactive).

As for CARTRRLLDKAGNASASA [FS-2834], the “furin cleavage Z-score” value was -0.433 (inactive) (7.5 min), -1.53 (inactive) (15 min) and -0.417 (inactive) (30 min).

In the case of CARTPRGLDDAGNASASA [FS-3110], the “furin cleavage Z-score” value was 5.13 (active) (7.5 min), 6.18 (active) (15 min) and 6 (active) (30 min).

Regarding CARTRRHLHDAGNASASA [FS-2615], the “furin cleavage Z-score” value by setting is: (7.5 min) 7.74 (active); (15 min) 9.2 (active); (30 min) 8.75 (active).

For the sequence CAITPRCLVDAGNASASA [HC462], the “furin cleavage Z-score” value runs as follows: (7.5 min) -0.371 (inactive); (15 min) -0.729 (inactive); (30 min) -2.3 (inactive).

CARTPRPGEQAGNASASA [FS-2832]: the “furin cleavage Z-score” value runs as follows: (7.5 min) -0.162 (inactive); (15 min) -0.138 (inactive); (30 min) -0.877 (inactive).

As for CARTRRLLWAAGNASASA [FS-2097], the “furin cleavage Z-score” value was -0.0202 (inactive) (7.5 min), 0.591 (inactive) (15 min) and -0.328 (inactive) (30 min).

Take CARTRRALSDAGNASASA [FS-3173]: the “furin cleavage Z-score” value runs as follows: (7.5 min) 7.04 (active); (15 min) 8.87 (active); (30 min) 6.82 (active).

These data come from the supplement of paper PMC3545927.
